# High-throughput results deposited in PubChem by National Center for Advancing Translational Sciences (NCATS).
# BAZ2B inh: qHTS Assay for Inhibitors of BAZ2B; Bromodomain adjacent to zinc finger domain protein 2B (Homo sapiens), Q9UIF8; AlphaScreen BAZ2B-H3K14Ac peptide displacement; Potency, µM (titrated, usually from 114 µM), for the others: at the top dose activity change, negative = inhibition, usual class: inhibitors; actives 4.4% (n = 360,000); AID 504333, 2011; note: % is set by controls: 0 for no effect and ±100 for the full control effect; nearly all actives have a fitted effect of over 60% in size
#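 AlphaScreen displacement: compounds (up to 110uM) incubated 30 min at room temperature with a preformed 50 nM BAZ2B/50 nM biotinylated H3K14Ac peptide complex in PBS pH 7.4 with Tween-20. Donor and acceptor beads at 10 ug/mL final added, 20 min light-protected before reading.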
# JMJD2A Tudor inh: qHTS Assay for Inhibitors of JMJD2A-Tudor Domain; Lysine-specific demethylase 4A (Homo sapiens), O75164; AlphaScreen JMJD2A-Tudor / H3K4me3 peptide binding; Potency, µM (titrated, usually from 114 µM), inactives show at the highest dose activity change, negative = inhibition, hits mostly inhibitors; actives 4.4% (n = 390,000); AID 504339, 2011; note: % is set by controls: 0 for no effect and ±100 for the full control effect; nearly all actives have a fitted effect of over 50% in size
# Sfp inh: qHTS Assay for Inhibitors of Bacillus subtilis Sfp phosphopantetheinyl transferase (PPTase); AID 1490, 2009; actives 3.5% (n = 310,000); Potency, µM, without a hit: largest response in the series, negative = inhibition, most hits filed as inhibitors; Biochemical Sfp PPTase activity, qHTS;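 note: the enzyme is Sfp with the accession as filed and its product quenches rhodamine fluorescence; 0% = enzyme reaction without inhibitor and -100% = no enzyme wells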
#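 Sfp 15 nM + cpd, 15 min RT; start w/ rhodamine-CoA 5 uM, BHQ-2-YbbR 12.5 uM (final); 50 mM Hepes pH 7.6, 10 mM MgCl2, 0.01% NP-40, 0.01% BSA; read 525/598 nm at 0 and 30 min.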
# HP1b chromo inh: HTS for Inhibitors of HP1-beta Chromodomain Interactions with Methylated Histone Tails. Chromobox protein homolog 1 (Homo sapiens), P83916. AlphaScreen HP1-beta / biotin-H3K9me3 peptide binding. Potency, µM (highest dose often 114 µM), inactives show at the top dose activity change, negative = inhibition, actives largely listed as inhibitors. actives 0.56% (n = 390,000); note: nearly all actives have a fitted effect of over 70% in size
#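 HP1-beta protein (50 nM final) preincubated 30 min at room temperature with biotinylated H3(1-18)K9me3 peptide (50 nM) in PBS pH 7.4, 0.01% Tween-20, then compound added for 30 min. AlphaScreen streptavidin donor/nickel chelate acceptor beads (10 ug/mL final), 30 min dark, luminescence read.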
# G9a inh: qHTS Assay for Inhibitors of Histone Lysine Methyltransferase G9a | actives 8.8% (n = 350,000) | Potency, µM (doses to about 102 µM), for inactives: at the highest dose activity, negative = inhibition, hits mostly inhibitors | Histone-lysine N-methyltransferase EHMT2 (Homo sapiens), Q96KQ7 | G9a H3K9 monomethylation, AlphaScreen, 2 h | AID 504332, 2011; note: % is set by controls: 0 for no effect and ±100 for the full control effect; nearly all actives have a fitted effect of over 75% in size
#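 G9a (20 nM) preincubated 15 min RT with compounds, then 500 nM biotinylated H3K9 peptide and 20 uM SAM added; 2 h RT reaction. Monomethyl-H3K9 product detected by AlphaScreen with anti-H3K9me1 antibody, streptavidin donor and anti-rabbit IgG acceptor beads.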
# L3MBTL1 block: qHTS Assay for the Inhibitors of L3MBTL1; actives 0.66% (n = 230,000); AlphaScreen L3MBTL1–H3K9me1 peptide binding; AID 485360, 2010; Potency, µM (top dose mostly 57.1 µM), without a hit: top-dose activity, negative = inhibition, usual class: inhibitors; note: % is set by controls: 0 for no effect and ±100 for the full control effect; nearly all actives have a fitted effect of over 60% in size
#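 AlphaScreen proximity signal between nickel-chelate acceptor and streptavidin donor beads (final 10 ug/mL) reports binding of 50 nM L3MBTL1 to 75 nM biotin-H3 K9me1 peptide; complex incubated with compounds 30 min at room temperature; cefsulodin titration as control.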
# Numbers without * were called inactive; ? = inconclusive; / = no result shown; [ ] = another dose, or the depositor's remark. The list is not random: actives were taken first. Their share in the collection is about 12%. Calls come from the whole dose curve; as a rule, active = well fitted curve in the direction sought with a large enough effect; inconclusive = small, poorly fitted or top-dose-only effect, or another doubt; inactive = no such curve, though single readings can be large; an effect the other way counts as inactive or inconclusive. Potency is the fitted concentration of half-maximal effect.
SMILES,BAZ2B inh,JMJD2A Tudor inh,Sfp inh,HP1b chromo inh,G9a inh,L3MBTL1 block
COc1ccc(C2=NS(=O)(=O)N(C)C(C(=O)Nc3ccc(C)cc3)=C2)cc1,?,-20%,3%,-3%,?,-16%
CC(C)NC(=O)C1CCN(Cc2cccc(Oc3ccccc3)c2)CC1,?,22µM*,-13%,?,/,0%
Cc1ccc(C)c(NC(=O)CCCn2nc(C)c3sc4ccccc4c3c2=O)c1,-38%,-5%,/,47%,-43%[59 µM],/
Cc1cc(C)c(S(=O)(=O)NCCS(=O)(=O)N2CCN(c3ccccc3)CC2)c(C)c1,-18%,-28%,/,12%[57 µM],-26%[59 µM],/
Nc1nc(-c2ccccc2)[nH]c(=O)c1N=O,79µM*,-22%,?,8%,?,/
COc1ccc(C2=CC3=C(Br)C(=O)C(C)(OC(=O)c4ccc(Cl)nc4)C(=O)C3=CO2)cc1 (stereo not given),56µM*,79µM*,-24%,50µM*,-36%[59 µM],/
CC(C)(C)C1=CC(=O)C(N2CCOCC2)=CC1=O,50µM*,-34%,-16%,?,?,-14%
Cc1ccc(CN2CCNC(=O)C2CC(=O)O)cc1 (stereo not given),6%,-4%,1%,36%,16µM*,4%
CCOC(=O)c1ccn(-c2nc(-c3cccc(OC)c3)cc(C(F)(F)F)n2)n1,12%,-1%,/,43%,6%[59 µM],/
CC(C)c1ccc2occ(CC(=O)Nc3ccccc3Cl)c2c1,45%,139%,/,122%,49%[59 µM],/
C=CCn1c(C)cc(C2=NNC(=Nc3ccc(C)cc3)SC2)c1C,-13%,-28%,79µM*,-10%,-5%,-24%
Cc1cccc(C2c3[nH]c4ccccc4c3CCN2C(=O)c2ocnc2C)n1 (stereo not given),79µM*,-32%,-12%,6%,32µM*,-4%
Cc1ccc(S(=O)(=O)c2nc(-c3ccccc3)oc2NCc2cccnc2)cc1,?,?,-21%,57%,50µM*,-2%
O=C(CSc1cn(CC(=O)N2CCCCC2)c2ccccc12)Nc1ccc(C(F)(F)F)cc1,-2%,-1%,/,47%,5%[59 µM],/
CCc1ccc(S(=O)(=O)/N=C2\C=C(Nc3ccc(O)cc3)C(=O)c3ccccc32)cc1,8.9µM*,7.1µM*,-11%,10µM*,7.1µM*,/
Cc1ccc2c(c1)C(=C(C#N)C#N)C(=O)N2CCN1CCOCC1,1%,-14%,-8%,29%,/,/
COc1ccc(OC)c(C(=O)CSc2nnc(-c3cccnc3)n2C)c1,-19%,-10%,10%,24%,18µM*,/
CCc1ccc(NC(=O)Cc2c(C(=O)O)n(C)c3ccccc23)cc1,28µM*,-13%,15%,21%,?,/
CC(C)CC(=O)Nc1ccc(C(=O)COc2ccc(-c3nnco3)cc2)cc1,3%,79µM*,3%,-23%,-2%[59 µM],-11%
COc1ccc(C(C(=O)NC2CCCCC2)N(Cc2ccco2)C(=O)c2ccccn2)c(OC)c1 (stereo not given),2%,-4%,12%,21%,10µM*,/
CCOC(=O)c1c(C)[nH]c(C)c1S(=O)(=O)NCC(=O)NCc1cccc(Br)c1,-19%,-18%,/,14%,-1%[59 µM],/
O=[N+]([O-])c1ccc(C(=S)N2CCC(Cc3ccccc3)CC2)cc1,?,?,21%,?,?,-27%
Cc1ccc(-c2nnc(SCC(=O)N3CCCC3)o2)cc1C,-1%,?,-7%,33%,50µM*,-2%
COc1ccccc1C(=O)NC(CCSC)C(=O)OCC(=O)NC(=O)NCc1ccco1 (stereo not given),50µM*,?,-23%,-12%,-9%[59 µM],-10%
COc1ccc(OC)c(NC(=O)c2cc3sccc3n2C)c1,?,?,-25%,-11%,50µM*,-11%
SMILES,BAZ2B inh,JMJD2A Tudor inh,Sfp inh,HP1b chromo inh,G9a inh,L3MBTL1 block
COc1ccc(CN2CCNC(=O)C2CC(=O)O)cc1OC (stereo not given),-3%,-3%,8%,46%,?,?
COc1cc2c(cc1OC)C1O[C@](CCCCN3C(=O)c4ccccc4C3=O)(C2)OC2=C1C(=O)CCC2,-20%[22.9 µM],/,-7%,/,-18%[2.33 µM],/
COC(=O)c1sccc1NC(=O)c1c(Cl)cccc1Cl,21%,12%,1%,33%,/,3%
CCOc1ccc(CCNC(=O)CCSCc2ccc(Cl)cc2)cc1OCC,-9%,-21%,/,19%,-2%[59 µM],/
O=C(COC(=O)CSc1ccc([N+](=O)[O-])cc1)NC1CCCCCCC1,-8%,?,/,?,45µM*,3%
COCCn1c(SCC(=O)NCCc2ccccc2)nnc1-c1ccco1,-1%,-8%,-22%,36%,45µM*,1%
COc1cc(OC)c(OC)cc1/C=N/NC(=O)c1cc(-c2cccn2C)n[nH]1,-28%,15%,?,28%,-43%[59 µM],-25%
Cc1ccc(S(=O)(=O)N2CCN(C(=O)c3ccc4ccccc4n3)CC2)c(C)c1,50µM*,35µM*,/,8%,2%[2.33 µM],-19%
O=C(O)c1cccc(C(=O)O)n1,-3%,/,4µM*,/,?,12%
C=CCn1c(NC(=O)c2ccccc2Cl)c(C#N)c2nc3ccccc3nc21,10%,-23%,79µM*,40%,12%[59 µM],?
Nc1ncn(C2C[C@H](O)[C@@H](CO)O2)c(=O)n1 (stereo not given in full),/,/,15%,/,28%[59 µM],/
Cc1cc2oc(C(=O)N(Cc3ccc(N(C)C)cc3)CC3CCCO3)c(C)c2cc1Cl (stereo not given),14µM*,22µM*,/,-21%,14µM*,/
O=C(CS(=O)(=O)c1ccccc1)Nc1nnc(Cc2ccccc2)s1,-26%,-7%,45µM*,-13%,32µM*,/
CCNc1nc(NCC)n2c(SCC(=O)Nc3ccc(OC(F)F)cc3)nnc2n1,-9%,-14%,/,-1%,-15%[59 µM],?
